Each structure is given as a SMILES string. About 22,000 (6.9%) of roughly 320,000 compounds were called active. Roughly 27% stayed inconclusive and do not appear here. The entries come from a sample that favours actives as a whole. Unmarked numbers belong to inactive results. Calls follow the shape of the dose curve; as a rule, active = well fitted inhibition curve with a large enough effect; inconclusive = small, poorly fitted or top-dose-only effect, or another doubt; inactive = no such curve, though single readings can be large or run the other way.
% is scaled to controls: 0 for no effect and ±100 for the full control effect; potency is read from the fitted curve at half-maximal effect.

The nature of this experiment: Primary qHTS for delayed death inhibitors of the malarial parasite plastid, 96 hour incubation. The conditions noted are these: P. falciparum luciferase reporter growth; series mostly up to 28.7 µM; activity change, negative = inhibition: at the top concentration. From the text:
The goal of this screen is to discover new antimalarial compounds that act by inhibiting the development of the apicoplast in the malarial parasite Plasmodium falciparum. The biochemical processes that make this organelle essential for erythrocytic stage parasites are not well understood. However, antibiotics such as azithromycin and tetracycline, which target the apicoplast translational machinery, have a potent antimalarial effect.
We have developed a cell-based assay that measures parasite growth based on the expression of an integrated copy of a firefly luciferase reporter. To detect small molecules that cause this "delayed death" phenotype, erythrocytes infected with the luciferase-expressing parasites were incubated with compounds for either one or two generations, corresponding to 48 and 96 hours, respectively. Compounds that inhibit parasite growth in the second generation, but not the first, should be enriched in antimalarials that target the apicoplast. Growth inhibition is detected by a decrease in luciferase activity.
Assay Provider: David Fidock and Eric Ekland, Columbia University
Keywords: NIH Roadmap, MLPCN, MLI, MLSMR, qHTS, NCGC, qHTS, malaria, luciferase, viability
Four microliters of infected erythrocytes (2% hematocrit, 0.05% parasitemia final concentration) in culture medium were dispensed and the plates incubated for 96 hours at 37 C in 5% CO2. Two microliters of luciferase detection reagent was added and luminescence was detected by a ViewLux (PerkinElmer) reader.
On the technique in general: Quantitative high-throughput screening tests each substance at several concentrations.
For the compound `CS(=O)(=O)c1ccc(C(=O)OCC(=O)NNC(=O)COc2ccc(Cl)cc2)cc1`, the “activity change, negative = inhibition” value was -3.01%.

Consider `O=C(CN1C(=O)CSC1=O)N1CCCC(Nc2ccc(F)cc2)C1` (configuration not stated), for which the Potency is 1.65 µM (active).

As to `COc1ccccc1NC1=NC(c2ccc(Cl)cc2)N=C(N)N1` (configuration not stated), the Potency was 0.928 µM (active).

For `COc1cccc(CNC(=O)C2CCN(S(=O)(=O)c3cccc4cccnc34)CC2)c1`, the “activity change, negative = inhibition” value is 13.2%.

As to `Cc1cc(C)c(CN2CCN(C(=O)Cn3ccc(NC(=O)OCc4ccccc4)nc3=O)CC2)c(C)c1`, the “activity change, negative = inhibition” value was -25.9%.

Turning to `C/C(=C/c1ccccc1)C(=O)N1CCN(c2ccccc2)CC1`, the “activity change, negative = inhibition” value is -16%.

For `COc1ccc2[nH]c(=O)c(C3c4cc(OC)c(OC)cc4CCN3C(=O)c3ccco3)cc2c1` (configuration not stated), the “activity change, negative = inhibition” value was 14.7%.

Regarding `Cn1c(=O)[nH]c(=O)c2c1nc(Br)n2CCCCSc1nc2ccccc2o1`, the “activity change, negative = inhibition” value is 30.3%.

On to `COc1ccccc1CN1CCCC(N2CCN(c3ccc(F)cc3)CC2)C1` (configuration not stated), for which the “activity change, negative = inhibition” value is 6.1%.

Consider `C=CCn1c(=NC(=O)c2ccc(S(=O)(=O)N3CCCC3)cc2)sc2cc(NC(C)=O)ccc21`, for which the Potency was 0.928 µM (active).

Consider `CCCCN(CC)CCNC(=O)CCNC(=O)Cn1ccc2ccccc2c1=O`, for which the “activity change, negative = inhibition” value is 3.37%.

For the compound `CCNC(=O)N1CCCC(C(=O)c2ccc(-c3ccccc3)cc2)C1` (configuration not stated), the Potency was 10.4 µM (active).

With `CCN1CCN(Cc2nc3c(c(=O)n(C)c(=O)n3C)n2CC(=O)c2ccccc2)CC1`, the “activity change, negative = inhibition” value was -12%.

Consider `Cc1cc(N2CCN(c3ccccc3)CC2)nc(N2CCOCC2)n1`, for which the “activity change, negative = inhibition” value is -12%.

As to `Cc1nn2c(=O)cc(COC(=O)c3ccc(NC(=O)C(C)(C)C)cc3)nc2s1`, the “activity change, negative = inhibition” value was -3.18%.

Take `O=C(COC(=O)c1ccc(F)cc1)NCCCc1ccccc1`: the “activity change, negative = inhibition” value is 36.7%.

As for `CC(C)S(=O)(=O)c1csc(NC(=O)Nc2ccc(Cl)cc2)c1Cl`, the Potency is 1.17 µM (active).

On to `Nc1ccc(Cl)c(S(=O)(=O)Nc2ccccc2Cl)c1`, for which the “activity change, negative = inhibition” value is 4.92%.

Turning to `CCOc1ccccc1OCCCNCc1ccccc1`, the “activity change, negative = inhibition” value was 28.2%.

Consider `CCOC(=O)COn1c(=O)c(-c2ccc(OCC)cc2)[n+]([O-])c2ccccc21`, for which the “activity change, negative = inhibition” value was 80.9%.

Turning to `Cc1ccc(C(=O)Nc2nc(N)n(-c3ccccc3)n2)cc1`, the “activity change, negative = inhibition” value was 40.9%.

Regarding `Cc1noc(C)c1C(=O)NCCc1ccc(S(N)(=O)=O)cc1`, the “activity change, negative = inhibition” value is 29.7%.

In the case of `CCOC(=O)N1CCC(c2cc(=O)n(-c3ccccc3)[nH]2)CC1`, the “activity change, negative = inhibition” value is 0.756%.

On to `C[N+](C)(C)CCNC(=O)c1c(O)c2c([nH]c1=O)CCCC2`, for which the “activity change, negative = inhibition” value was 0%.

Take `CCOC(=O)c1c(-c2ccc(C)cc2C)csc1NC(=O)CSc1nnnn1C`: the “activity change, negative = inhibition” value is 8.94%.

For the compound `O=C1CCC([N+](=O)[O-])C(c2ccccc2Br)N1` (configuration not stated), the “activity change, negative = inhibition” value is -26.5%.

As to `CC(C)c1ccc(C(=O)OC2CCOC2=O)cc1` (configuration not stated), the “activity change, negative = inhibition” value was 0%.

As to `C=CCNc1nc(N)c([N+](=O)[O-])c(NC2CCCCC2)n1`, the Potency was 10.4 µM (active).

As to `Cc1nn(C)c(C)c1C(C)NC(=O)c1ccc(OC2CCN(Cc3ccccn3)CC2)cc1` (configuration not stated), the “activity change, negative = inhibition” value is -23.8%.

As for `COc1cccc(N2CC(C(=O)NCc3n[nH]c(=O)c4ccccc34)CC2=O)c1` (configuration not stated), the “activity change, negative = inhibition” value was 0.0788%.

Take `Cc1cccc[n+]1CC(=O)c1ccccc1`: the “activity change, negative = inhibition” value was 33.3%.

With `COc1ccc(C2NC(=O)c3ccccc3N2)cc1` (configuration not stated), the “activity change, negative = inhibition” value was 126%.

As for `O=c1[nH]c(N2CCN(Cc3ccc4c(c3)OCO4)CC2)nc2c1CCCC2`, the Potency was 7.38 µM (active).

In the case of `O=C(O)Cn1c(Cc2ccccc2)nc2ccccc21`, the “activity change, negative = inhibition” value was 174%.

For `CN(C)C(=O)CCC(=O)N1CCCCC1C(=O)Nc1ccc(Oc2ccccc2F)cc1` (configuration not stated), the “activity change, negative = inhibition” value is 0%.

For the compound `Cc1nn(-c2ccccc2)c(C)c1NC(=O)COC(=O)c1cc(Cl)ccc1O`, the “activity change, negative = inhibition” value was 13.2%.

Regarding `CCc1nnc(NC(=O)c2c(O)c3c([nH]c2=O)CCCC3)s1`, the “activity change, negative = inhibition” value was 60.9%.

On to `N#Cc1ccccc1NC(=O)c1ccc2c(c1)OCO2`, for which the “activity change, negative = inhibition” value is 26.6%.

Consider `CCCn1nnc2sc3c(c2c1=O)CCC(C)C3` (configuration not stated), for which the Potency was 11.7 µM (active).

With `Cn1c(=O)c2c(SCC(=O)N3CCOCC3)nc(C3CC3)nc2n(C)c1=O`, the “activity change, negative = inhibition” value was 27.7%.

On to `CCN1C(=O)C(=O)N(CC(=O)Nc2cc(C)ccc2C)C1=O`, for which the “activity change, negative = inhibition” value was -1.34%.

Take `COc1ccc(S(=O)(=O)N2CCOC2CNC(=O)C(=O)NCc2ccncc2)cc1OC` (configuration not stated): the “activity change, negative = inhibition” value is 0.814%.

On to `Cc1ccc(C(=O)N/C(=C\c2ccc(F)cc2)C(=O)NCCN2CCOCC2)cc1`, for which the Potency is 6.57 µM (active).

Regarding `COc1cccc(N(CC(=O)NCc2ccccc2)C(=O)CCC(=O)Nc2nccs2)c1`, the “activity change, negative = inhibition” value was -3.46%.

As for `Cc1cccc(-n2nc3c(c2NC(=O)c2cc4ccccc4o2)CS(=O)(=O)C3)c1`, the “activity change, negative = inhibition” value is -14.9%.

As to `Cc1ccccc1NC(=O)C1CCN(C(=O)NC2CCCCC2)CC1`, the “activity change, negative = inhibition” value is 14.1%.

Regarding `O=C(CCCN1C(=O)/C(=C\c2ccccc2)SC1=S)Nc1ccccc1O`, the “activity change, negative = inhibition” value was -24.2%.

Take `O=C(O)c1ccc(NS(=O)(=O)c2ccc3c(c2)C(=O)c2cc(S(=O)(=O)Nc4ccc(C(=O)O)cc4)ccc2-3)cc1`: the Potency was 0.329 µM (active).

With `COc1ccc(CC(=O)NCC(=O)N/N=C/c2cc(Br)ccc2OC)cc1`, the “activity change, negative = inhibition” value is -8.14%.

`COc1ccc(CNC(=O)c2ccc(Br)s2)cc1OC`: the “activity change, negative = inhibition” value is 5.99%.

As for `COc1cccc(N2C(=O)C3CCCN3C2c2ccc(F)cc2)c1` (configuration not stated), the Potency was 10.4 µM (active).

Take `O=C(O)CCCN1C(=O)C2C3c4ccccc4C(c4ccccc43)[C@@H]2C1=O` (some centres not stated): the “activity change, negative = inhibition” value was 9.24%.

Source of the values: PubChem BioAssay AID504834 (National Center for Advancing Translational Sciences (NCATS), 2011).
